PubChem BioAssay (NCI)
Compounds without any hit were thinned out: in the full panel of roughly 83,000, 20% have a hit.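 Activity criterion: percent growth below 10, measured after cells in 96-well plates were exposed to a single compound concentration for 48 hours.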 Values without a mark were called inactive. Calls of active or inactive are those of the source.

Assays:
Assay in all cases: NCI-60 one-dose screen, 48 h (100 = growth as untreated, 0 = no growth, -100 = all killed)
Conditions in all cases: 10 µM unless noted
SR leukemia = test system: SR leukemia
RPMI-8226 leukemia = test system: RPMI-8226 leukemia
OVCAR-8 ovarian = test system: OVCAR-8 ovarian
OVCAR-5 ovarian = test system: OVCAR-5 ovarian
OVCAR-4 ovarian = test system: OVCAR-4 ovarian
SK-OV-3 ovarian = test system: SK-OV-3 ovarian
IGROV1 ovarian = test system: IGROV1 ovarian
OVCAR-3 ovarian = test system: OVCAR-3 ovarian
HS 578T breast = test system: HS 578T breast
T-47D breast = test system: T-47D breast
BT-549 breast = test system: BT-549 breast
MDA-MB-435 melanoma = test system: MDA-MB-435 melanoma
SW-620 colon = test system: SW-620 colon
MCF7 breast = test system: MCF7 breast
HCT-116 colon = test system: HCT-116 colon
HCC-2998 colon = test system: HCC-2998 colon
KM12 colon = test system: KM12 colon
NCI/ADR-RES ovarian = test system: NCI/ADR-RES ovarian

Structure (SMILES)	growth (SR leukemia)	growth (RPMI-8226 leukemia)	growth (OVCAR-8 ovarian)	growth (OVCAR-5 ovarian)	growth (OVCAR-4 ovarian)	growth (SK-OV-3 ovarian)	growth (IGROV1 ovarian)	growth (OVCAR-3 ovarian)	growth (HS 578T breast)	growth (T-47D breast)	growth (BT-549 breast)	growth (MDA-MB-435 melanoma)	growth (SW-620 colon)	growth (MCF7 breast)	growth (HCT-116 colon)	growth (HCC-2998 colon)	growth (KM12 colon)	growth (NCI/ADR-RES ovarian)
CN(C)CCNC(=O)c1ccc(-c2nc3ccc4[nH]ncc4c3c3c2C2CCC3C2)cc1 (centres undefined)	1.91% (active)	-5.84% (active)	20.8%	96%	48.6%	1.15% (active)	16.4%	20.9%	9.56% (active)	43.6%	2.26% (active)	42%	17.8%	9.64% (active)	9.52% (active)	–	–	–
O=C(CSc1nc2ccc([N+](=O)[O-])cc2[nH]1)Nc1ccc([N+](=O)[O-])cc1	10.7%	-17.5% (active)	14.4%	63.3%	1.39% (active)	27%	37.7%	18.5%	31.7%	3.64% (active)	7.77% (active)	14.3%	31.9%	16%	9.88% (active)	31.1%	21.8%	–
O=C1Nc2ccc(C(=O)O)cc2/C1=N/c1nnc(Sc2ccccc2)s1	87.8%	99.1%	98.8%	113%	111%	109%	99.7%	105%	96.8%	103%	–	102%	–	101%	104%	112%	99.9%	110%
c1csc(-c2ccc(CNc3c4ccccc4nc4ccccc34)cc2)c1	-43.7% (active)	-44.4% (active)	55.6%	67.1%	15.3%	65%	10%	–	60.6%	71.9%	33.7%	-83.4% (active)	-72.2% (active)	-63% (active)	-82.6% (active)	-87.2% (active)	26.3%	11.2%
COC1=CC(c2ccc[nH]2)=N/C1=C\c1[nH]c(C)c(C(=O)OC(C)C)c1C	11.8%	-34.6% (active)	2.67% (active)	-40.2% (active)	-49.7% (active)	7.3% (active)	-41.5% (active)	–	-32.8% (active)	-69.2% (active)	-7.21% (active)	-66.2% (active)	-29.2% (active)	-35.5% (active)	-90.3% (active)	-53.2% (active)	–	-12.5% (active)
COc1cc2c(c(OC)c1OC)CCC(c1cccc(C(=O)Nc3ccc(C#N)cc3)c1)O2 (centres undefined)	16.9%	14.4%	28.5%	79.3%	35.3%	73.2%	68.9%	65.6%	72.3%	3.61% (active)	27.2%	36.6%	86.7%	32.5%	48.8%	–	60.6%	–
O=C1/C(=C/c2cccc(F)c2)CN(C(=O)C(Cl)Cl)C/C1=C\c1cccc(F)c1	-15.8% (active)	-31.3% (active)	-48.3% (active)	-63.6% (active)	-36.9% (active)	29.8%	-77.2% (active)	–	-13.7% (active)	-26.5% (active)	-81.1% (active)	-90.2% (active)	-63.2% (active)	-46.7% (active)	-82.8% (active)	-86.5% (active)	-74.3% (active)	-3.11% (active)
Cn1cc(-c2csc(-c3cn(C(=O)OC(C)(C)C)c4ccc(Br)cc34)n2)c2ccnc(Cl)c21	39.2%	79.4%	59.8%	105%	65.3%	82.8%	89.1%	–	2.06% (active)	66.8%	63.9%	63.7%	75.8%	82.8%	64.7%	95%	90.4%	71.8%
c1cnc2c(-c3nc4ccc5[nH]ncc5c4c4c3CCCC4)c[nH]c2c1	5.93% (active)	34.5%	23.8%	37.3%	27.9%	51.5%	18%	–	63.4%	38.1%	72.5%	51.9%	18.9%	9.3% (active)	0.564% (active)	54.7%	26.9%	80.6%
CC1(C)CC(=O)C2=C(C1)N(c1ccc(OC(F)(F)F)cc1)C(N)=C(C#N)C2c1ccc(Br)cc1F (centres undefined)	76%	100%	35.8%	87.2%	54.9%	61.2%	63.2%	–	23.7%	78.9%	69.1%	93.1%	69.9%	83.3%	46.7%	88.4%	89.5%	35.3%
O=C1NC2(Nc3ccccc31)C(=O)Nc1c(Cl)cc(Cl)cc12 (centres undefined)	93.2%	105%	102%	115%	98.9%	107%	91.5%	118%	100%	87.9%	99.3%	103%	100%	–	98.6%	104%	100%	–
CCc1ncnc2c1ccn2C(C)c1ccc(OC)c(F)c1 (centres undefined)	16.5%	37.2%	49.2%	88.1%	54.9%	53.6%	54.9%	34.8%	69.2%	36.1%	52.4%	6.71% (active)	27.7%	33.4%	18.8%	–	27.8%	–
CCCC/C=C/[C@@H]1C[C@H]1CCO	100%	99.3%	100%	89.1%	107%	91.8%	100%	–	101%	95.9%	96.8%	102%	–	87.5%	90.6%	–	103%	104%
C=CCc1c(O)c(C(=O)/C=C/c2ccccc2)c(OC)c2ccoc12	20.6%	6.17% (active)	29.6%	90.5%	49.1%	74.4%	54.7%	–	66.1%	41.3%	34.3%	26.4%	39.9%	16.1%	22.9%	50.4%	45.2%	21%
COc1ccc(-c2nc3cc(C(=O)NCc4ccccc4)ccc3n2C2CCCCC2)cc1	43.8%	69.2%	93%	84.9%	80.4%	102%	105%	–	76.3%	68.2%	80.9%	81.7%	94.9%	76.6%	82.9%	79.3%	57.4%	88.5%
COC(=O)Nc1nc2ccc(S(=O)c3ccccc3)cc2[nH]1 (centres undefined)	23.4%	75.6%	80.3%	92.8%	84.4%	81.1%	67.8%	–	62%	89.1%	77.9%	-33.4% (active)	27.2%	44.1%	39.4%	74.1%	31.6%	53.3%
COCCn1cc(-c2nc(-c3cc4cccnc4[nH]3)cs2)c2cc(OC)ccc21	2.96% (active)	27.1%	25.3%	26.3%	15.6%	21%	24.5%	–	-4.1% (active)	-12.4% (active)	1.78% (active)	52.4%	48.4%	0.765% (active)	30.3%	57.6%	1.17% (active)	28.5%
CCO/C=N/C1=C(C#N)C(c2ccc(Cl)cc2)c2sc3c(F)cccc3c2O1 (centres undefined)	36.8%	54.2%	77.8%	89.2%	77.6%	81.9%	60.7%	–	55.6%	54.8%	68.8%	-30.4% (active)	35.5%	26%	54.2%	84.2%	42.2%	39.6%
COc1cc2oc(-c3cccc(NC(=O)c4ccccc4)c3)cc(=O)c2c(OC)c1OC	31.6%	26.6%	61%	100%	81.7%	104%	78.4%	–	97.2%	50.2%	74.1%	80.7%	91.5%	77.3%	67.7%	87.8%	64.4%	74.5%
